From PubChem BioAssay (NCI)
Compounds without any hit were thinned out: in the full panel of roughly 83,000, 20% have a hit.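 48-hour exposure, single concentration, 96-well plates; percent growth endpoint where 0 means no net growth. Active: below 10.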 The source made the active and inactive calls.

Tests used:
Test in all cases: NCI-60 one-dose screen, 48 h (100 = growth as untreated, 0 = no growth, -100 = all killed)
Settings in all cases: 10 µM
RPMI-8226 leukemia = tested on: RPMI-8226 leukemia
OVCAR-8 ovarian = tested on: OVCAR-8 ovarian
OVCAR-5 ovarian = tested on: OVCAR-5 ovarian
OVCAR-4 ovarian = tested on: OVCAR-4 ovarian
SK-OV-3 ovarian = tested on: SK-OV-3 ovarian
IGROV1 ovarian = tested on: IGROV1 ovarian
OVCAR-3 ovarian = tested on: OVCAR-3 ovarian
HS 578T breast = tested on: HS 578T breast
NCI/ADR-RES ovarian = tested on: NCI/ADR-RES ovarian
T-47D breast = tested on: T-47D breast

Measured: growth

CC(=O)c1nc2ccccc2n1CCN1CCN(C)CC1
inactive: OVCAR-8 ovarian 34.8% | OVCAR-5 ovarian 53.7% | OVCAR-4 ovarian 64.6% | SK-OV-3 ovarian 27.4% | IGROV1 ovarian 39.3% | HS 578T breast 48.3% | NCI/ADR-RES ovarian 97% | T-47D breast 33.4%
active: RPMI-8226 leukemia 3.09% | OVCAR-3 ovarian 4.3%

COc1cc(C(=C2O[C@@H]([C@H]3COC(C)(C)O3)[C@H]3OC(C)(C)O[C@@H]23)c2cc(OC)c(OC)c(OC)c2)cc(OC)c1OC
inactive: RPMI-8226 leukemia 88.1% | OVCAR-8 ovarian 108% | OVCAR-5 ovarian 90.8% | OVCAR-4 ovarian 108% | SK-OV-3 ovarian 116% | IGROV1 ovarian 137% | OVCAR-3 ovarian 112% | NCI/ADR-RES ovarian 91.7% | T-47D breast 95.7%

O=C(CC(c1ccccc1)N1CCOCC1)c1ccccc1 (stereo not given)
active: RPMI-8226 leukemia 5.15%
inactive: OVCAR-8 ovarian 96.6% | OVCAR-5 ovarian 79.3% | OVCAR-4 ovarian 98.3% | SK-OV-3 ovarian 104% | IGROV1 ovarian 97.4% | OVCAR-3 ovarian 94.7% | NCI/ADR-RES ovarian 91.2% | T-47D breast 72%

CCC1(C(C)C)NC(=O)NC1=O (stereo not given)
inactive: RPMI-8226 leukemia 91.8% | OVCAR-8 ovarian 104% | OVCAR-5 ovarian 89.3% | OVCAR-4 ovarian 103% | SK-OV-3 ovarian 107% | IGROV1 ovarian 112% | OVCAR-3 ovarian 115% | NCI/ADR-RES ovarian 99.5% | T-47D breast 97%

Nc1ncnc2[nH]c(=O)[nH]c12
inactive: RPMI-8226 leukemia 195% | OVCAR-8 ovarian 93.3% | OVCAR-5 ovarian 87.9% | OVCAR-4 ovarian 96.7% | SK-OV-3 ovarian 110% | IGROV1 ovarian 113% | HS 578T breast 144% | NCI/ADR-RES ovarian 107% | T-47D breast 94.2%

COc1ccc2c(c1)sc1nc(-c3ccccc3)c(-c3ccc(O)c(OC)c3)n12
inactive: RPMI-8226 leukemia 78.5% | OVCAR-8 ovarian 97.5% | OVCAR-5 ovarian 107% | OVCAR-4 ovarian 102% | SK-OV-3 ovarian 96% | IGROV1 ovarian 72.8% | OVCAR-3 ovarian 83.5% | HS 578T breast 84.6% | NCI/ADR-RES ovarian 64.6% | T-47D breast 111%

COc1ccc(Cl)cc1-n1nnc(-c2nc3ccccc3[nH]2)c1N
active: OVCAR-4 ovarian -79.9%
inactive: RPMI-8226 leukemia 53.9% | OVCAR-8 ovarian 82.4% | OVCAR-5 ovarian 96.2% | SK-OV-3 ovarian 62.6% | IGROV1 ovarian 85.5% | HS 578T breast 43.3% | NCI/ADR-RES ovarian 92.1% | T-47D breast 67.5%

COc1cc(/C(=C2/O[C@@H]([C@H]3COC(C)(C)O3)[C@H]3OC(C)(C)O[C@@H]23)c2ccc3ccccc3c2)cc(OC)c1OC
active: OVCAR-3 ovarian -6.76%
inactive: RPMI-8226 leukemia 36.8% | OVCAR-8 ovarian 18.9% | OVCAR-5 ovarian 38.2% | OVCAR-4 ovarian 25.7% | SK-OV-3 ovarian 51.4% | IGROV1 ovarian 21.4% | NCI/ADR-RES ovarian 25.9%

COc1ccc(OC)c(NC(=O)c2sc3nc4c(cc3c2N)C(=O)CCC4)c1
inactive: RPMI-8226 leukemia 95.8% | OVCAR-8 ovarian 96.1% | OVCAR-5 ovarian 101% | OVCAR-4 ovarian 109% | SK-OV-3 ovarian 44.7% | IGROV1 ovarian 96.4% | OVCAR-3 ovarian 118% | HS 578T breast 96.8% | NCI/ADR-RES ovarian 91% | T-47D breast 93.9%

CCCCCCCCCCCCCCCCCC(=O)OCCCCCCC
inactive: RPMI-8226 leukemia 96.8% | OVCAR-8 ovarian 102% | OVCAR-5 ovarian 106% | OVCAR-4 ovarian 110% | SK-OV-3 ovarian 105% | IGROV1 ovarian 111% | OVCAR-3 ovarian 101% | HS 578T breast 109% | T-47D breast 99.6%

COC(=O)C(=C\c1ccc2c(c1)OCO2)/C(=C/c1ccc2c(c1)OCO2)C(=O)OC
inactive: RPMI-8226 leukemia 98.7% | OVCAR-8 ovarian 103% | OVCAR-5 ovarian 98.9% | OVCAR-4 ovarian 106% | SK-OV-3 ovarian 105% | IGROV1 ovarian 87.1% | HS 578T breast 106% | NCI/ADR-RES ovarian 96.4% | T-47D breast 89.2%

O=C(Nc1ccncc1)C(=O)c1cn(S(=O)(=O)c2cc(Cl)cc(Cl)c2)c2ccccc12
inactive: RPMI-8226 leukemia 57.1% | OVCAR-8 ovarian 69.1% | OVCAR-5 ovarian 89% | OVCAR-4 ovarian 75.5% | SK-OV-3 ovarian 97.2% | IGROV1 ovarian 57.6% | OVCAR-3 ovarian 59.7% | HS 578T breast 69.6% | NCI/ADR-RES ovarian 55.3% | T-47D breast 56.8%

COc1ccc(-c2nc3sc(-c4ccc(OC)cc4)c(-c4ccc(OC)cc4)n3c2/C=C/c2ccc(C(C)C)cc2)cc1
inactive: RPMI-8226 leukemia 97.4% | OVCAR-8 ovarian 97% | OVCAR-5 ovarian 94.6% | OVCAR-4 ovarian 90.8% | SK-OV-3 ovarian 97.4% | IGROV1 ovarian 111% | OVCAR-3 ovarian 100% | HS 578T breast 89.4% | NCI/ADR-RES ovarian 106% | T-47D breast 97.2%

COc1ccc(-c2nnc(-c3c(-c4ccccc4)nc4ncccn34)o2)cc1OC
inactive: RPMI-8226 leukemia 94.8% | OVCAR-8 ovarian 99% | OVCAR-5 ovarian 91.7% | OVCAR-4 ovarian 93.1% | SK-OV-3 ovarian 95.9% | IGROV1 ovarian 98.5% | OVCAR-3 ovarian 108% | HS 578T breast 98.3% | NCI/ADR-RES ovarian 101% | T-47D breast 87.2%

CCCCOC(=O)Oc1ccc(C(=O)Oc2ccc(OCC)cc2)cc1
inactive: RPMI-8226 leukemia 74.6% | OVCAR-8 ovarian 99.1% | OVCAR-5 ovarian 94.3% | OVCAR-4 ovarian 87.9% | SK-OV-3 ovarian 111% | IGROV1 ovarian 105% | OVCAR-3 ovarian 98.6% | HS 578T breast 94.5% | T-47D breast 111%

CCCCC(CCCCCC(CCCC)NCc1ccc2c(c1)OCO2)NCc1ccc2c(c1)OCO2 (stereo not given)
active: RPMI-8226 leukemia -59.2% | OVCAR-8 ovarian -83.2% | OVCAR-5 ovarian -100% | OVCAR-4 ovarian -98.9% | SK-OV-3 ovarian -100% | IGROV1 ovarian -100% | OVCAR-3 ovarian -100% | HS 578T breast -67.7% | NCI/ADR-RES ovarian -99% | T-47D breast -76.6%

C(CCCC1=NCCO1)CCCC1=NCCO1
inactive: RPMI-8226 leukemia 89.4% | OVCAR-8 ovarian 106% | OVCAR-5 ovarian 100% | OVCAR-4 ovarian 109% | SK-OV-3 ovarian 105% | IGROV1 ovarian 114% | OVCAR-3 ovarian 99.9% | HS 578T breast 99.3% | NCI/ADR-RES ovarian 104% | T-47D breast 109%

COc1ccc(Nc2nc3ccc(NC(=O)NC4CCCCC4)cc3[nH]c2=O)cc1
inactive: RPMI-8226 leukemia 66.2% | OVCAR-8 ovarian 91.4% | OVCAR-5 ovarian 104% | OVCAR-4 ovarian 113% | SK-OV-3 ovarian 96.1% | IGROV1 ovarian 94.1% | OVCAR-3 ovarian 112% | HS 578T breast 69.6% | NCI/ADR-RES ovarian 103% | T-47D breast 92.8%

COc1ccc(-c2nc(-c3nc4cc(Cl)c(F)cc4[nH]3)c3ccccn23)cc1
active: RPMI-8226 leukemia 8.97%
inactive: OVCAR-8 ovarian 40.5% | OVCAR-5 ovarian 98% | OVCAR-4 ovarian 57.6% | SK-OV-3 ovarian 105% | IGROV1 ovarian 74.6% | HS 578T breast 133% | NCI/ADR-RES ovarian 60.2% | T-47D breast 39.7%

O=C(C[P+](c1ccccc1)(c1ccccc1)c1ccccc1)C[P+](c1ccccc1)(c1ccccc1)c1ccccc1
active: RPMI-8226 leukemia -40.6% | OVCAR-8 ovarian -42.1% | OVCAR-5 ovarian -94.9% | OVCAR-4 ovarian -55.8% | SK-OV-3 ovarian -3.83% | IGROV1 ovarian -69.3% | HS 578T breast -5.42% | NCI/ADR-RES ovarian 1.56% | T-47D breast -45.2%

CC(=O)c1nc2ccccc2n1CCNC(N)=O
inactive: RPMI-8226 leukemia 32% | OVCAR-8 ovarian 85.1% | OVCAR-5 ovarian 97.5% | OVCAR-4 ovarian 93.1% | SK-OV-3 ovarian 91.5% | IGROV1 ovarian 88.9% | HS 578T breast 68.9% | NCI/ADR-RES ovarian 101% | T-47D breast 67.8%

COc1cc(-c2nc(-c3nnc(-c4ccc(F)c(Cl)c4)o3)c3ccccn23)cc(OC)c1OC
active: OVCAR-8 ovarian -28.2% | OVCAR-4 ovarian -40.4% | SK-OV-3 ovarian -4.85%
inactive: RPMI-8226 leukemia 35.3% | OVCAR-5 ovarian 67.6% | IGROV1 ovarian 72.9% | OVCAR-3 ovarian 22.3% | HS 578T breast 58.6% | NCI/ADR-RES ovarian 21% | T-47D breast 30.4%

CCN(CC)CCSCCN(CC)CC
inactive: RPMI-8226 leukemia 105% | OVCAR-8 ovarian 101% | OVCAR-5 ovarian 94.3% | OVCAR-4 ovarian 96.4% | SK-OV-3 ovarian 98.9% | IGROV1 ovarian 109% | HS 578T breast 106% | NCI/ADR-RES ovarian 108% | T-47D breast 94%

FC(F)(F)c1ccc(-c2cnc(Cl)nc2N2CCC3(CC2)OCCO3)cc1
inactive: RPMI-8226 leukemia 76.3% | OVCAR-8 ovarian 95% | OVCAR-5 ovarian 92.9% | OVCAR-4 ovarian 89.9% | SK-OV-3 ovarian 88.9% | IGROV1 ovarian 83.6% | HS 578T breast 105% | NCI/ADR-RES ovarian 87.4% | T-47D breast 88.8%

O=C(NN1C(=O)CSC1c1ccc(Cl)cc1)c1cccnc1 (stereo not given)
inactive: RPMI-8226 leukemia 74.8% | OVCAR-8 ovarian 99.7% | OVCAR-5 ovarian 86.7% | OVCAR-4 ovarian 118% | SK-OV-3 ovarian 106% | IGROV1 ovarian 112% | OVCAR-3 ovarian 121% | NCI/ADR-RES ovarian 91.4% | T-47D breast 102%

O=C(C[n+]1ccccc1)c1ccc2ccccc2c1
inactive: RPMI-8226 leukemia 93.4% | OVCAR-8 ovarian 89% | OVCAR-5 ovarian 75.9% | OVCAR-4 ovarian 86.3% | SK-OV-3 ovarian 101% | IGROV1 ovarian 105% | OVCAR-3 ovarian 95% | NCI/ADR-RES ovarian 92% | T-47D breast 87.2%

CCCCCCCCN(CCCCCCCC)CCCCCCCCCN1CCCc2cc(OC)ccc21
inactive: RPMI-8226 leukemia 65.9% | OVCAR-8 ovarian 101% | OVCAR-5 ovarian 90.9% | OVCAR-4 ovarian 78.2% | SK-OV-3 ovarian 93.6% | IGROV1 ovarian 101% | HS 578T breast 91.3% | NCI/ADR-RES ovarian 88.5% | T-47D breast 74.3%

Cn1c([N+](=O)[O-])cnc1/C=C1\Oc2ccccc2C1=O
active: RPMI-8226 leukemia -7.1% | OVCAR-8 ovarian -26% | OVCAR-5 ovarian 0.959% | SK-OV-3 ovarian -15.9% | IGROV1 ovarian -29.5% | HS 578T breast -21.8% | NCI/ADR-RES ovarian -5.9%
inactive: OVCAR-4 ovarian 10.5% | T-47D breast 87.3%

Cn1c(C(N)=O)cc2c1-c1nc(Nc3ccccc3)ncc1CCC2
inactive: RPMI-8226 leukemia 53.2% | OVCAR-8 ovarian 51% | OVCAR-5 ovarian 36.4% | OVCAR-4 ovarian 33.1% | SK-OV-3 ovarian 40.2% | IGROV1 ovarian 25.5% | HS 578T breast 17.3% | NCI/ADR-RES ovarian 66.3% | T-47D breast 65.1%
